Assay outcomes deposited in PubChem by The Scripps Research Institute Molecular Screening Center.
PAFAH1B3 FP inh: PAFAH1B3 enzyme inhibitors, primary screen, biochemical, fluorescence polarization, human. AID 492972, 2010. hit rate 0.28% among 340,000. recombinant PAFAH1B3, FP-rhodamine probe. Platelet-activating factor acetylhydrolase IB subunit alpha1 (Homo sapiens), Q15102. inhibition, % at 3.39 µM;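 active means inhibition above the screen-wide average of all tested compounds plus 3 SD, cut at about 25% in these data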
EBNA-1 inh: EBNA-1 DNA-binding inhibitors, primary screen, biochemical, fluorescence polarization | AID 1950, 2009 | hit rate 0.34% among 300,000 | inhibition, % at 14.8 µM; in the data active means inhibition above about 28%
pPAFAH inh: pPAFAH enzyme inhibitors, primary screen, biochemical, fluorescence polarization, human; Platelet-activating factor acetylhydrolase (Homo sapiens), Q13093; recombinant pPAFAH, FP-rhodamine probe fluorescence polarization; inhibition, % at 3.39 µM; hit rate 1.5% among 330,000;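 active means inhibition above the mean inhibition across the screen plus 3 SD, cut at about 25% in these data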;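 further: inhibitors block binding of the rhodamine activity-based probe so polarization drops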
PAFAH2 inh: PAFAH2 enzyme inhibitors, primary screen, biochemical, fluorescence polarization, human; Platelet-activating factor acetylhydrolase 2, cytoplasmic (Homo sapiens), Q99487; recombinant PAFAH2, FP-rhodamine activity probe; inhibition, % at 3.39 µM; hit rate 0.99% among 340,000; AID 492956, 2010;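 active means inhibition above the mean over all tested compounds plus 3 SD, cut at about 30% in these data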;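 further: inhibitors block probe labeling of enzyme so polarization drops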
PAFAH1B2 FP inh: PAFAH1B2 enzyme inhibitors, primary screen, biochemical, fluorescence polarization, human; AID 492953, 2010; Platelet-activating factor acetylhydrolase IB subunit alpha2 (Homo sapiens), P68402; hit rate 1.2% among 340,000; recombinant PAFAH1B2, FP-rhodamine activity probe; inhibition, % at 3.39 µM;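 active means inhibition above the mean of all tested compounds plus 3 SD, cut at about 24% in these data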
Target sequence (P68402 whole entry, looked up): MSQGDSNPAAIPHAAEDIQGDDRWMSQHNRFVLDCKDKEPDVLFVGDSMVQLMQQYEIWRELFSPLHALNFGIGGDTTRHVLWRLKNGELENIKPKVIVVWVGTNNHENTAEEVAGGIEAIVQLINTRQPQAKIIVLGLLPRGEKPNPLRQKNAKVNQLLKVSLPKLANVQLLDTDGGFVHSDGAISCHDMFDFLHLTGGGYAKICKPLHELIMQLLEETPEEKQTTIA
ZTA DNA inh: ZTA (EBV) inhibition in EBNA-1 counter-screen; P03206; ZTA-DNA binding, fluorescence polarization; inhibition, % at 11 µM; hit rate 0.15% among 320,000; AID 2234; in the data active means inhibition above about 33%
Target sequence (P03206 whole entry, looked up): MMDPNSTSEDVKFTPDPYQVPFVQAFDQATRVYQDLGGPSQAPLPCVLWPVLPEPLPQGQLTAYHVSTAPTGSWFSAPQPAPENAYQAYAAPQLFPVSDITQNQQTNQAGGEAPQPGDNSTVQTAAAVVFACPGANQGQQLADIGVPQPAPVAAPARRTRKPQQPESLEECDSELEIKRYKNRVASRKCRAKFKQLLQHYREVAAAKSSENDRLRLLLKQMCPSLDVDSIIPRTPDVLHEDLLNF
A number is an active result; . = inactive; / = not tested or not shown. Rows were chosen to be rich in hits. Some 2.9% of all compounds tested hit in one or more screens of this group.

SMILES	PAFAH1B3 FP inh	EBNA-1 inh	pPAFAH inh	PAFAH2 inh	PAFAH1B2 FP inh	ZTA DNA inh
Cc1cc(=O)[nH]c2ccc(S(=O)(=O)Nc3ccccc3)cc12	.	.	26.1	.	.	.
O=C(Nc1cc2c(cc1Cl)-c1ccc([N+](=O)[O-])cc1C2=NO)C(F)(F)F	.	/	/	.	.	/
COc1cc(/C=C(/C#N)C(=O)Nc2ccc(Cl)cc2)ccc1Oc1nc(Cl)ncc1F	.	.	.	.	.	.
CN(C)/C=C1\C=C2C(=O)c3ccccc3N2C1=O	29	.	.	36	28	.
CCOC(=O)C1=C(C)NC2=C(C(=O)c3ccccc32)C1c1ccc(O)cc1 (configuration not stated)	.	.	32	.	.	.
Fc1ccc(-c2[nH]ncc2CN(CC2CCC2)CC2CCCO2)c(F)c1 (configuration not stated)	.	.	.	.	.	.
O=S(=O)(c1ccc(SCc2ccc(Cl)cc2)nc1)N1CCCC1	.	/	.	.	26	.
O=c1[nH]c(=S)[nH]c2c1C(c1ccc(Br)cc1)c1c([nH]c(=S)[nH]c1=O)O2	.	30.9	27.1	54.7	.	66.6
C=CC[C@@H](CC(=O)N(CCO)Cc1ccccc1)C(=O)N[C@H](C)COC(=O)[C@@H](CC=C)Cc1ccc(F)cc1	.	/	.	.	.	/
CCCCC[C@@H]1C=C(C(=O)O)[C@H](c2ccc(F)cc2)N1S(=O)(=O)c1ccc(C)cc1	.	/	.	.	25	/
O=C1CSC(c2ccc([N+](=O)[O-])cc2)N1C1CCCCC1 (configuration not stated)	.	.	.	.	27	.
O=C(COc1ccc(Br)cc1)Nc1nnc(C2CC2)s1	.	/	.	.	.	.
O=c1c2c(nc3cc(-c4ccc(Cl)cc4)[nH]n13)CCS2	.	.	.	.	32	.
CCc1ccccc1S(=O)(=O)Cc1ccc(C(=O)NCc2ccc3c(c2)OCO3)o1	.	.	.	.	.	.
O=S(=O)(c1ccc(Cl)cc1)N1CCC(n2cccc2)CC1	.	.	.	.	28.7	.
CCOc1ccc(S(=O)(=O)Nc2cc(Sc3ncn[nH]3)c3oc(=O)sc3c2)cc1	/	.	33	/	/	.
O=C(O)c1ccccc1NS(=O)(=O)c1ccc(NNC(=S)Nc2ccc(OC(F)F)cc2)c([N+](=O)[O-])c1	55.6	/	/	70.1	59.8	/
Cc1nnc(SC(C)C(=O)NC2CCCCC2C)s1 (configuration not stated)	.	.	.	.	.	.
CCOC(=O)c1sc(-c2ccc(Cl)cc2Cl)nc1O	.	.	.	.	.	.
Cc1ccc(C)c(NS(=O)(=O)c2ccc(OCC(=O)N3CCCC3)cc2)c1	.	.	25.4	.	.	.
COC(=O)c1ccc(CSc2nnc(NC(=O)C3CC(=O)N(c4ccc5c(c4)OCCO5)C3)s2)cc1 (configuration not stated)	.	.	.	.	.	.
CC(C)c1nc(SCC(=O)Nc2ccc(N(C)C)cc2)c2ccccc2n1	.	.	.	.	.	.
CCOC(=O)c1cc(CC)sc1NC(=O)COC	.	.	.	.	.	.
NC(=S)N=Nc1c(O)cc(O)c2[nH]c(=O)ccc12	62.0	/	/	50.8	51.4	/
COc1cccc(/C=C/C(=O)OCC(=O)Nc2ccc(Cl)cn2)c1	.	.	.	31.5	.	.
SMILES	PAFAH1B3 FP inh	EBNA-1 inh	pPAFAH inh	PAFAH2 inh	PAFAH1B2 FP inh	ZTA DNA inh
O=C1c2ccccc2C(O)(c2ncc[nH]2)N1CCc1ccccc1 (configuration not stated)	.	.	.	.	.	.
CN(CC(=O)Nc1ccc(F)cc1)C(=O)COC(=O)c1ccccc1	.	.	.	.	.	.
CN(CC(=O)Nc1ccc(F)cc1)C(=O)COC(=O)c1cc(Br)c(Br)s1	.	/	/	.	24	/
COc1cc(/C=N/NC(=O)CCn2c3ccccc3c3ccccc32)ccc1O	.	.	.	.	.	.
CCOC(=O)c1c(C)oc2c1cc(NS(=O)(=O)c1ccc(C(=O)O)cc1)c1ccccc12	.	.	29	.	.	.
O=C(c1ccc(Oc2cc(Cl)cc(Cl)c2)o1)N1CCCCC1	.	.	32.0	.	.	.
N#Cc1c(N)sc(=S)c2c1CCCCC2	.	.	29.1	44.8	.	.
CC(NC(=O)CNC(=O)C(Cc1ccccc1)NC(=O)OCc1ccccc1)C(N)=O (configuration not stated)	.	.	.	.	.	.
O=C(CCN1C(=O)C2C3C=CC(C3)C2C1=O)N1CCCCC1 (configuration not stated)	.	.	.	.	.	.
COC(=O)CSC1=C(C#N)C(c2ccc(F)cc2)CC(=O)N1 (configuration not stated)	.	.	.	.	.	.
Cc1oc(C(=O)O)cc1COc1cccc2cccnc12	.	.	28.1	.	.	.
Cc1ccc(S(=O)(=O)N2CCC(=O)N(CCOCc3ccc(Cl)cc3)CC2)cc1	.	.	31.7	.	.	.
O=C(C[C@H]1C/C=C\C[C@H](Cc2ccc(F)cc2)C(=O)OC[C@@H]2CCCN2C1=O)N[C@H](CO)Cc1ccccc1	.	/	.	.	.	/
CS(=O)(=O)c1ccc(Cl)c(NC(=O)COC(=O)c2cccc(C#N)c2)c1	.	.	.	.	.	.
CCOc1ccc(C(=O)N[C@H](C(=O)Nc2cccc(S(=O)(=O)N3CCCCC3)c2)C(C)C)cc1	.	41.9	.	.	.	.
CCC(C(=O)Nc1ccc(S(=O)(=O)Nc2ncccn2)cc1)c1ccccc1 (configuration not stated)	.	.	.	.	.	.
Cc1noc(C)c1S(=O)(=O)Nc1ccc(C(=O)N2CCC(C)CC2)cc1	/	.	.	/	/	.
CCN(CC)S(=O)(=O)c1ccc2[nH]c(=O)cc(C(=O)Nc3ccc(C)c(S(=O)(=O)N(CC)CC)c3)c2c1	.	.	.	.	.	.
Cc1ccc(NS(=O)(=O)c2ccc3c(c2)NC(=O)CCS3)c(C)c1	.	.	30.3	.	.	.
Cc1nc2oc3c(NCc4ccccc4)ncnc3c2c2c1COC(C)(C)C2	.	.	26.9	.	.	.
O=C(NCCC1=CCCCC1)C1CCCN(S(=O)(=O)c2cnc[nH]2)C1 (configuration not stated)	.	.	.	.	26.5	.
CC1=NN(c2nc(-c3ccc(F)cc3)cs2)C(=O)C1	.	.	30	.	.	.
COc1ccc(NS(=O)(=O)c2cccc(C(=O)NNC(=O)c3ccc(O)c(Cl)c3)c2)cc1	.	/	.	.	.	.
COc1ccccc1NC(=O)CCC(=O)OCc1ccc(Cl)cc1	.	.	.	.	.	.
Cc1ccc(SCc2[nH]nc3c2C(c2ccco2)C(C#N)=C(N)O3)cc1 (configuration not stated)	.	.	.	.	34	.
O=C([O-])c1ccccc1-[n+]1c(-c2ccccc2)cc(-c2ccccc2)cc1-c1ccccc1	.	.	.	.	.	.
Cc1nn(C)c(Oc2ccccc2)c1CCNS(=O)(=O)c1ccc(Cl)cc1	.	.	.	.	24.8	.
CCN(CC)S(=O)(=O)c1ccc(OC)c(NC(=O)c2ccc(-n3cncn3)c([N+](=O)[O-])c2)c1	.	.	.	.	.	.
